Bioassay records (PubChem)
The list is not random: actives were taken first. Their share in the collection is about 6.2%.
KB-V1 cytotox: kills drug-selected multidrug resistant KB-V1 cells. KB-V1 MDR cells viability, CellTiter-Glo, 72 h. Potency, µM (titrated, usually from 46.1 µM), hits mostly cytotoxic. hit rate 3.4% among 400,000; further: on the % scale 0 is the no-effect control and ±100 the full control effect; nearly all actives have a fitted effect of over 60% in size
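Cytotoxicity via CellTiter-Glo luminescence after 72 h compound exposure at 37 degrees C. Cells: drug-selected KB-V1 line, DMEM phenol-red free plus 10% FBS. Compounds tested at multiple concentrations; normalized data fitted to concentration-effect curves.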
HT1080 IDH1KD tx: toxicity to HT-1080 IDH1 knockdown cells (counter line). hit rate 2% among 360,000. HT-1080 IDH1 knockdown viability, ATP luminescence, 48 h. Potency, µM (series often up to 46.1 µM), for inactives: at the highest dose activity, negative = toxicity, usual class: cytotoxic;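 further: 0% = DMSO wells and -100% = cell-free medium wells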
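In this qHTS, HT-1080 cells depleted of IDH1 are exposed for 48 h at 37 °C to compound titrations. Toxicity is scored from CellTiter-Glo luminescence, with DMSO as full viability and medium alone as none.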
KB-3-1 cytotox: kills parental KB-3-1 adenocarcinoma cells; AID 1347075; KB-3-1 viability, CellTiter-Glo ATP luminescence, 72 h; Potency, µM (titrated, usually from 46.1 µM), hits mostly cytotoxic; hit rate 1.4% among 400,000; further: on the % scale 0 is the no-effect control and ±100 the full control effect; nearly all actives have a fitted effect of over 60% in size
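Multi-concentration cytotoxicity screen in KB-3-1 cells grown in DMEM lacking phenol red with 10% FBS. After 72 h at 37 °C with compound, ATP-dependent luminescence was recorded.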
ATXN2 expr inh: inhibitors of ATXN2 expression; HEK-293 ATXN2-luciferase reporter, luminescence, 24 h; Potency, µM (doses to about 57 µM), inactives show top-dose activity change, negative = inhibition, usual class: inhibitors; hit rate 0.72% among 360,000; further: on the % scale 0 is the no-effect control and ±100 the full control effect; nearly all actives have a fitted effect of over 55% in size
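qHTS (up to 57 uM final) was run with 24 h compound exposure of reporter cells at 37 °C. Each well was multiplexed: SteadyGlo luminescence measured ATXN2-luciferase expression after a fluorogenic Gly-Phe-AFC viability readout (25 uM final).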
HT1080NT lethal: kills 2HG-producing HT-1080-NT fibrosarcoma cells; Potency, µM (top dose mostly 46.1 µM), for the others: at the highest dose activity, negative = less viability, actives largely listed as cytotoxic; hit rate 1.6% among 360,000; HT-1080-NT fibrosarcoma viability, CellTiter-Glo ATP luminescence, 48 h; AID 686970;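 further: NT is the 2HG producing partner of a matched IDH1 knockdown line; 0% = DMSO-treated cells and -100% = media-only wells without cells; nearly all actives have a fitted effect of over 55% in size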
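Viability by CellTiter-Glo luminescence after 48 h compound exposure at 37C of HT-1080-NT cells (750/well, RPMI, 5% FBS). % activity scaled between DMSO wells and medium-only wells, then curve-fitted and categorized by curve class.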
ATXN viability: cell viability loss in ATXN counter-screen; AID 651635; S2 cells (HEK-293 line with an ATXN2-luciferase reporter) viability, CellTiter-Fluor protease fluorescence, 24 h; hit rate 0.49% among 400,000; Potency, µM (series often up to 56.7 µM), most hits filed as cytotoxic; further: nearly all actives have a fitted effect of over 40% in size
* = called active by the depositor; i = inactive; ? = inconclusive; / = no result given. The call rests on the fitted dose curve; in most records, active means well fitted curve in the direction sought with a large enough effect; inconclusive means small, poorly fitted or top-dose-only effect, or another doubt; inactive means no such curve, though single readings can be large; an effect the other way counts as inactive or inconclusive. Potency means the concentration at half of the fitted maximal effect.

SMILES	KB-V1 cytotox	HT1080 IDH1KD tx	KB-3-1 cytotox	ATXN2 expr inh	HT1080NT lethal	ATXN viability
CCc1ccc(CNCc2c(C(=O)O)n(Cc3cccc(F)c3)c3cc(OC)ccc23)cc1	i	/	i	?	/	32µM*
COc1ccc(C(C(=O)NC(C)(C)C)N(Cc2ccc(C)cc2)C(=O)CCC(=O)Nc2cc(C)on2)cc1 (centres undefined)	i	-22%	?	/	-18%	i
COc1cccc(NC(=O)Cn2c(=O)n(Cc3ccc(F)cc3)c(=O)c3sc4ccccc4c32)c1	i	/	i	-14%	/	?
CCOc1cc(/C=N/Nc2nnc(C)n2N)ccc1OC(C)=O	i	21µM*	i	-17%	16µM*	i
Cc1ccc(CNC(=O)c2cccn2-c2nnc(N3CCCCC3)s2)cc1	i	/	i	/	/	/
CN1CCN(C(=O)/C=C/c2cn(-c3ccccc3)nc2-c2ccc3c(c2)OCCO3)CC1	i	23µM*	i	-31%	23µM*	i
CC#Cc1cc2c(cc1O)CCC1C2CCC2(C)C(O)CCC12 (centres undefined)	?	?	2.6µM*	4%	8.2µM*	?
CCCC1=C(C(=O)OCC)C(/C=C/c2ccccc2)n2ncnc2N1 (centres undefined)	?	11µM*	8.9µM*	-24%	22µM*	i
Cn1c(=O)c(NCCc2ccccc2)c2c3c(cccc31)C(=O)c1ccccc1-2	i	-29%	i	-15%	-15%	/
CCOc1ccc(N2C(=O)CC(Sc3nnnn3-c3ccccc3)C2=O)cc1 (centres undefined)	i	15µM*	i	-7%	-28%	?
Clc1nc(Cl)c2ncn(-c3ccccc3)c2n1	?	-25%	18µM*	?	-1%	?
COc1ccc(Cc2noc(CN3CCC(c4ccncc4)CC3)n2)cc1OC	18µM*	?	?	/	-27%	i
C/C(=N\NC(=O)c1cccc(Cl)c1)C1C(=O)c2ccccc2C1=O	9.2µM*	8.2µM*	23µM*	55%	13µM*	?
CC(=O)c1c(C)[nH]c(C(=O)CSc2nnc(-c3cccs3)n2Cc2ccccc2)c1C	5.8µM*	-28%	i	1%	1%	i
O=C1C2C3CCC(C3)C2C(=O)N1c1ccc(OS(=O)(=O)c2ccccc2)cc1 (centres undefined)	9.2µM*	-26%	?	22%	-3%	i
CCOC(=O)c1c(NC(=O)CSc2nc(-c3ccc(OC)cc3)cc(C(F)(F)F)n2)sc(C)c1C	i	/	i	4%	/	i
Cc1c(O)ccc(/C(Cc2ccc3ccccc3n2)=N\O)c1O	?	-3%	16µM*	64%	-2%	i
Cc1ccc(-n2c(-c3cccc(C)c3)n[nH]c2=S)cc1	i	10µM*	i	16%	?	i
c1ccc2c(c1)Cc1cc(CN3CCOCC3)ccc1-2	21µM*	-5%	i	47%	19%	i
CC(C)CNS(=O)(=O)c1ccc(CCC(=O)Nc2cc(Cl)ccc2Oc2ccccc2)cc1	i	-41%	?	-32%	-25%	i
O=S(=O)(c1cccc(-c2csc(-c3ccccc3)n2)c1)N1CCOCC1	i	0%	i	1%	3%	i
O=C(CSc1nc2c([nH]c3ccccc32)c(=O)n1-c1ccc(Cl)cc1)N1CCOCC1	i	/	i	10%	/	i
COc1ccc(C(C)NC(=O)c2ccncc2)cc1OC (centres undefined)	?	3%	i	5%	2%	i
CCC(=O)N1CCc2cc(Br)cc(S(=O)(=O)CCC(=O)NCc3cccc(OC)c3)c21	i	/	i	-1%	/	i
COc1cccc(CNC(=O)C2=C(C)C(=O)OC23CCN(C(C)=O)CC3)c1OC	i	/	?	/	/	/
CN(C)c1cc[n+](CC(=O)Nc2c(Cl)cc(Cl)cc2Cl)cc1	i	-27%	8.2µM*	-11%	-7%	i
